Measurements reported in article PMC5540273 (PLoS ONE, 2017).
Where “and” joins values, the source holds several entries; their conditions need not be identical. Equal entries are not always repeated. Where two headings read alike, the source gives them in different places.

How the values were obtained:
AMPK-alpha2 = system: T1, AMPK-alpha2; conditions: concentration: 1 μM, replicates: in singlicate, n = 1
T1 construct: gene PRKAA2

ANKK1 = conditions: concentration: 1 μM, replicates: in singlicate; n = 1
ARK5 = system: T2, ARK5; conditions: concentration: 1 μM, replicates: in singlicate, n = 1
T2 construct: gene NUAK1

ASK1 = system: T3, ASK1; conditions: concentration: 1 μM, replicates: in singlicate, n = 1
T3 construct: gene MAP3K5

ASK2 = system: T4, ASK2; conditions: concentration: 1 μM, replicates: in singlicate; n = 1
T4 construct: gene MAP3K6

AURKA = conditions: concentration: 1 μM, replicates: in singlicate, n = 1
AURKB = conditions: concentration: 1 μM, replicates: in singlicate, n = 1
AURKC = conditions: concentration: 1 μM, replicates: in singlicate, n = 1
AXL = conditions: concentration: 1 μM, replicates: in singlicate, n = 1
BIKE = system: T5, BIKE; conditions: concentration: 1 μM, replicates: in singlicate, n = 1
T5 construct: gene BMP2K
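Note: KINOMEscan kinase panel screen.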

| Compound | %Inh (AMPK-alpha2) [%] | %Inh (ANKK1) [%] | %Inh (ARK5) [%] | %Inh (ASK1) [%] | %Inh (ASK2) [%] | %Inh (AURKA) [%] | %Inh (AURKB) [%] | %Inh (AURKC) [%] | %Inh (AXL) [%] | %Inh (BIKE) [%] | %Inh (AMPK-alpha2; 1 µM) | %Inh (ARK5; 1 µM) | %Inh (ASK1; 1 µM) | %Inh (AURKA; 1 µM) | %Inh (AURKB; 1 µM) | %Inh (AURKC; 1 µM) | %Inh (AXL; 1 µM) | %Inh (BIKE; 1 µM) |
| --- | --- | --- | --- | --- | --- | --- | --- | --- | --- | --- | --- | --- | --- | --- | --- | --- | --- | --- |
| CCc1ccnc(/C=C/c2n[nH]c3cc(Sc4ccccc4C(=O)NC)ccc23)c1 | 0 | 0 | 11 | 0 | 0 | 77 | 94.5 | 97.3 | 45 | 34 | – | – | – | – | – | – | – | – |
| COc1ccc(Nc2nccc(N3CCC(NC(=O)Nc4cccc(C(C)=O)c4)C3)n2)cc1 (centres unmarked) [GSK1379731] | 0 | 0 | 50 | 0 | 0 | 0 | 0 | 40 | 9 | 30 | – | – | – | – | – | – | – | – |
| O=C1NC(=O)C(N2CCc3ccccc32)=C1c1cccc(Cl)c1 [SB-408010] | 22 | 1 | 10 | 0 | 0 | 25 | 7 | 37 | 0 | 37 | – | – | – | – | – | – | – | – |
| CSc1ccc(-c2cc3ncnc(SCC(=O)O)c3s2)cc1 | 5 | 0 | 0 | 0 | 0 | 0 | 78 | 12 | 5 | 12 | – | – | – | – | – | – | – | – |
| COc1ccc(S(=O)(=O)NC2CCN(c3cc(C)nc(Nc4cccc(C#N)c4)n3)CC2)cc1.O=C(O)C(F)(F)F [GSK1653539] | 0 | 14 | 8 | 0 | 0 | 2 | 7 | 0 | 0 | 5 | – | – | – | – | – | – | – | – |
| Nc1nc(-c2ccc3c(N)n[nH]c3c2)cc(N2CCCC2)n1 [GSK2227430] | 0 | 4 | 17 | 0 | 0 | 0 | 0 | 37 | 0 | 33 | – | – | – | – | – | – | – | – |
| COc1ccc(Nc2nccc(N3CCC(NC(=O)Nc4cc(C)ccc4C)C3)n2)cc1 (centres unmarked) [GSK1379741] | 0 | 0 | 11 | 12 | 0 | 15 | 37 | 46 | 0 | 0 | – | – | – | – | – | – | – | – |
| C[C@@H](Oc1cc(-n2cnc3ccc(NC(=O)NC(C)(C)C)cc32)sc1C(N)=O)c1ccccc1Cl [GSK346294] | 12 | 8 | 11 | 3 | 0 | 8 | 22 | 34 | 0 | 32 | – | – | – | – | – | – | – | – |
| COc1cc2c(cc1OCCN1CCN(C)CC1)ncc1c3ccc(C#N)cc3[nH]c21 | 0 | 54 | 22 | 0 | 0 | 0 | 70 | 33 | 26 | 100 | – | – | – | – | – | – | – | – |
| Cl.Oc1cccc(Nc2ccnc3cc(-c4ccncc4)ccc23)c1 [GW494601] | 0 | 43 | 9 | 0 | 0 | 23 | 43 | 32 | 21 | 7 | – | – | – | – | – | – | – | – |
| Fc1ccc(-c2ncn(CCCN3CCOCC3)c2-c2ccccn2)cc1 [SB-211742] | 0 | 0 | 0 | 10 | 0 | 0 | 0 | 0 | 6 | 23 | – | – | – | – | – | – | – | – |
| CC(=O)Nc1ccc(COc2ccc(Nc3ccnc4cc(-c5ccccn5)ccc34)cc2)cc1.Cl [GW440148] | 11 | 8 | 18 | 10 | 0 | 14 | 67 | 46 | 1 | 8 | – | – | – | – | – | – | – | – |
| N#Cc1c(N2CCOCC2)sc(-c2ccn[nH]2)c1-c1ccc(Cl)cc1 | 0 | 0 | 0 | 0 | 0 | 44 | 4 | 0 | 0 | 0 | – | – | – | – | – | – | – | – |
| Cc1nnc(-c2ccc(C)c(-c3ccc(C(=O)Nc4ccc(NS(C)(=O)=O)cc4)cc3)c2)o1 [GW702865] | 1 | 14 | 0 | 0 | 0 | 30 | 8 | 3 | 1 | 7 | – | – | – | – | – | – | – | – |
| Cc1cccc(-c2nc(-c3ccc(S(C)(=O)=O)cc3)sc2-c2ccncc2)c1 | 7 | 0 | 13 | 0 | 15 | 24 | 23 | 0 | 12 | 0 | – | – | – | – | – | – | – | – |
| O=C1Cc2cc(Nc3nc(NCc4cccc(S(=O)(=O)C(F)(F)F)c4)ncc3C(F)(F)F)ccc2N1 | 0 | 0 | 22 | 11 | 0 | 1 | 13 | 0 | 2 | 0 | – | – | – | – | – | – | – | – |
| Cl.Cl.Cl.Fc1ccc(-c2ncn(C3CCNCC3)c2-c2ccnc(Nc3ccccc3)n2)cc1 [SB-238039] | – | 0 | – | – | 0 | – | – | – | – | – | 17% and 0% | 9% and 10% | 34% and 1% | 16% and 36% | 25% and 0% | 0% and 19% | 0% and 44% | 0% and 9% |
